# According to ChEMBL document CHEMBL3988442, “University of Dundee, Small-Polar-MMV Screening Library” (2021):
# Among all 69,000 compounds or so, about 1,000 (1.4%) showed an effect of 50% or more. Shown is part of a subset that was picked to be rich in strong results.
# Tested on: Leishmania donovani
# Assay: Leishmania intramacrophage assay
# Type: functional, organism-based
# Parameters: scale not given: in the data most compounds retested in dose-response had high values
structure (smiles),measurement,setting,value
CNS(=O)(=O)CC(=O)N1CCC(c2ccc(F)c(F)c2)CC1,Percent Effect,"30.3 µM, […]",9.155%
CC(C)c1nnc2n1CCN(C(=O)c1ccc3c(c1)NC(=O)CO3)C2,Percent Effect,"30.3 µM, […]",10.03%
O=C(C1CCC1)N1C[C@@H]2CCN(c3cccnc3)C[C@@H]2C1.O=C(O)C(F)(F)F,Percent Effect,"30.3 µM, […]",7.145%
O=C(O)C(F)(F)F.O=C(c1ccc(F)cc1)N1C[C@@H]2CCN(c3cccnc3)C[C@@H]2C1,Percent Effect,"30.3 µM, […]",-2.032%
Fc1cccc(N2C[C@H]3CCN(c4cccnc4)C[C@H]3C2)c1.O=C(O)C(F)(F)F,Percent Effect,"30 µM, 30.03 µM",57.72%
CCn1cnnc1C1CCN(C(=O)c2cccc3c2ccn3C)CC1,Percent Effect,"30 µM, 30.03 µM",34.62%
CNC(=O)Cc1ccc(NC(=O)NC2(c3cccc(F)c3)CC2)cc1,Percent Effect,"30.3 µM, […]",15.99%
O=C(Cc1cccc(O)c1)NC1CCN(c2cccc(Cl)c2)C1 (stereo not given),Percent Effect,"30.3 µM, […]",5.178%
Cc1nnc(-c2cccc(N3CCC(NC4CCSC4)CC3)c2)s1 (stereo not given),Percent Effect,"30.3 µM, […]",17.73%
Cc1ccc(-c2cccc(N3CCC(NC4CCOCC4)CC3)c2)cc1,Percent Effect,"30.3 µM, […]",88.48%
Clc1cccc(-c2cccc(N3CCC(NC4CCOCC4)CC3)c2)c1,Percent Effect,"30.3 µM, […]",97.72%
CCc1cccc(N2CCC(NC(=O)C3CCOCC3)CC2)c1,Percent Effect,30 µM,8.469%
Cc1nc(-c2cccc(N3CCC(NC4CCOCC4)CC3)c2)cs1,Percent Effect,"30.3 µM, […]",22.64%
CN(C(=O)Cn1nc(-c2cccs2)ccc1=O)C1CCS(=O)(=O)C1 (stereo not given),Percent Effect,"30 µM, 30.03 µM",-0.2404%
CCn1nc(C)c2nnn(CC(=O)Nc3ccc(C)c(C)c3)c(=O)c21,Percent Effect,"30.3 µM, […]",-87.23%
COCCN1CCOCC12CCN(c1ccc(C#N)cc1)CC2.O=C(O)C(F)(F)F,Percent Effect,"30.3 µM, […]",3.251%
O=C(N[C@@H]1C[C@H]2CC[C@@H]1C2)C1(Oc2ccc(Cl)cc2)CCNCC1,Percent Effect,"30.3 µM, […]",99.44%
O=C(N[C@@H]1CCCNC1)C1(Oc2ccc(Cl)cc2)CCNCC1,Percent Effect,"30.3 µM, […]",12.74%
CO[C@H]1COC[C@@H]1NC(=O)C1(Oc2ccc(Cl)cc2)CCNCC1,Percent Effect,"30.3 µM, […]",9.396%
CCOc1ccc(OCc2nc3c(c(=O)[nH]2)CCNC3)cc1,Percent Effect,"30.3 µM, […]",15.57%
COc1ccc(Br)c(C(=O)NCCNc2ccc(C(F)(F)F)cn2)c1,Percent Effect,"30 µM, 30.03 µM",56.64%
COc1ccc(C(=O)NCCCNc2ccc(C(F)(F)F)cn2)cc1,Percent Effect,30 µM,37.73%
O=C(NCCCNc1ccc(C(F)(F)F)cn1)c1ccc(F)cc1Br,Percent Effect,30 µM,45.44%
CCOC(=O)N1CCc2ccccc2C12CCNCC2.Cl,Percent Effect,"30.3 µM, […]",0.5062%
COC(=O)Nc1ccc(CNc2cncc(-n3cccn3)n2)cc1,Percent Effect,30 µM,52.92%
CNC(=O)COc1ccc(CNc2cncc(-n3cccn3)n2)cc1,Percent Effect,30 µM,19.22%
COCc1ccc(CNc2cncc(-n3cccn3)n2)cc1,Percent Effect,30 µM,27.73%
CN1CC[C@H]2CN(C(=O)c3ccc4sc5c(c4c3)CCNC5=O)C[C@H]21,Percent Effect,"30.3 µM, […]",4.332%
CC(=O)N1CCC2(CC1)CCN(C(=O)c1ccc(F)c(C(F)(F)F)c1)C2,Percent Effect,"30.3 µM, […]",-8.189%
COc1ccnc(N2CCc3ccc(OC(F)F)cc3C2)n1,Percent Effect,"30.3 µM, […]",-15.45%
COc1ccc(C2CN(c3nc(C)cc(C)n3)CCN2C(C)=O)cc1 (stereo not given),Percent Effect,"30.3 µM, […]",30.74%
COc1ccc2c(c1)CN(c1nc(C)cc(C)n1)CC2,Percent Effect,"30.3 µM, […]",98.91%
Cc1cc(C)nc(N2CCc3ccc(OC(F)F)cc3C2)n1,Percent Effect,"30.3 µM, […]",84.87%
COc1cccc(O[C@H]2CCN(c3nc(C)cc(C)n3)CC[C@@H]2O)c1,Percent Effect,"30.3 µM, […]",-35.99%
COc1ccc2c(c1)CN(c1cc(N3CCCC3CO)ncn1)CC2 (stereo not given),Percent Effect,"30.3 µM, […]",11.17%
O=C(CNC(=O)C1(c2ccc(F)cc2F)CCC1)Nc1cccnc1,Percent Effect,"30.3 µM, […]",-11.9%
COc1cccc2c1OCC(CNC(=O)CN(C)C1CCCC1)C2 (stereo not given),Percent Effect,"30.3 µM, […]",-18.43%
CC(C)CN1C(=O)CC[C@H]2CN(C(=O)Cn3ccccc3=O)CC[C@H]21,Percent Effect,"30.3 µM, […]",3.813%
NC(=O)N1CCCC(C(=O)N2CCN(c3nsc4ccccc34)CC2)C1 (stereo not given),Percent Effect,"30.3 µM, […]",34.33%
CC(C)N1CCCC(C(=O)N2CCN(c3nsc4ccccc34)CC2)C1 (stereo not given),Percent Effect,"30.3 µM, […]",77.99%
CCN1CC(C(=O)N2CCN(c3nsc4ccccc34)CC2)CCC1=O (stereo not given),Percent Effect,"30.3 µM, […]",22.5%
COc1c(C2CCCN2C(=O)CCNc2ncccn2)c(C)nn1C (stereo not given),Percent Effect,30 µM,5.312%
COc1ccc(CN(C(=O)C2CCCS2)c2ccncc2)cc1 (stereo not given),Percent Effect,"30.3 µM, […]",-1.322%
COc1ccc(Oc2ccc(C(F)(F)F)cn2)cc1CN1CCCC1,Percent Effect,"30.3 µM, […]",2.243%
COc1cc(Oc2ccc(C#N)cn2)ccc1CN1CCCC1,Percent Effect,"30.3 µM, […]",2.326%
COc1cc(Oc2ccc(C(F)(F)F)cn2)ccc1CN1CCCC1,Percent Effect,"30.3 µM, […]",61.15%
CCOCCC(=O)Nc1ccnn1-c1ccc(Cl)cc1,Percent Effect,"30.3 µM, […]",0.3355%
COCCOCC(=O)Nc1ccnn1-c1ccc(Cl)cc1,Percent Effect,"30.3 µM, […]",23.94%
COCC(=O)Nc1ccnn1-c1ccc(Cl)cc1,Percent Effect,"30.3 µM, […]",82.71%
Cc1n[nH]c(C)c1CCN(C)c1ccc(-c2nc(C3CC3)no2)cn1,Percent Effect,"30.3 µM, […]",22.75%
Cc1nc(CCNC(=O)C(N)c2c(C)n[nH]c2C)sc1C (stereo not given),Percent Effect,"30.3 µM, […]",7.254%
Cc1nc(CNC(=O)NC2CCN(c3cccc(Cl)c3)C2)no1 (stereo not given),Percent Effect,"30.3 µM, […]",40.16%
CC(C)c1n[nH]c(C2CN(Cc3ccno3)CCO2)n1 (stereo not given),Percent Effect,"30.3 µM, […]",53.56%
Cc1nc(CN2CCOC(c3nc(C(C)C)n[nH]3)C2)oc1C (stereo not given),Percent Effect,"30 µM, 30.03 µM",-6.521%
CC(C)c1n[nH]c(C2CN(Cc3ncc[nH]3)CCO2)n1 (stereo not given),Percent Effect,"30.3 µM, […]",-15.06%
Cc1cnn(CCNCc2ccc(S(C)(=O)=O)cc2)c1,Percent Effect,"30.3 µM, […]",-1.29%
CC(C)CCc1n[nH]c(C(=O)O)c1Br,Percent Effect,"30.3 µM, […]",1.329%
O=C(O)C(F)(F)F.O=C(c1ccco1)N1CC[C@@H]2CN(C3CCOCC3)CCO[C@@H]2C1,Percent Effect,"30.3 µM, […]",39.91%
O=C(O)C(F)(F)F.O=C(c1ccco1)N1CCO[C@@H]2CN(Cc3nccs3)CC[C@@H]2C1,Percent Effect,"30.3 µM, […]",43.58%
O=C(O)C(F)(F)F.O=C(c1ccco1)N1CCO[C@@H]2CN(CC3CC3)CC[C@@H]2C1,Percent Effect,"30.3 µM, […]",52.8%
CCS(=O)(=O)N1CC[C@H]2[C@H]1CC(=O)N2Cc1csc(C)n1,Percent Effect,"30.3 µM, […]",11.91%
O=C(C1CCOCC1)N1C[C@H]2CCC[C@@]2(COCc2ccccn2)C1,Percent Effect,"30.3 µM, […]",39.51%
O=C(C1CCC1)N1C[C@@H]2CC[C@H](C1)N(S(=O)(=O)c1ccccc1)C2,Percent Effect,"30.3 µM, […]",-6.923%
O=C1CCC(=O)c2oc3ccc(Br)cc3c2N1,Percent Effect,"30.3 µM, […]",-16.45%
Cc1cc(Nc2cnccn2)cc(C2CCCN2)n1 (stereo not given),Percent Effect,"30.3 µM, […]",50.63%
Cc1cc(Nc2cnccn2)cc(C2CCCNC2)n1 (stereo not given),Percent Effect,"30.3 µM, […]",-25.49%
Cc1nc(Nc2cnccn2)cc(C2CCCN2)n1.Cl (stereo not given),Percent Effect,"30.3 µM, […]",-4.51%
CSC1(CNC(=O)CCc2ccc(Cl)s2)CCOCC1,Percent Effect,"30.3 µM, […]",-1.683%
COCCN1CCC(CNC(=O)c2ccnc(-n3ccnc3)c2)CC1,Percent Effect,"30.3 µM, […]",-33.66%
CCOCC1CN(Cc2ccoc2)Cc2cn(CC3CC3)nc21 (stereo not given),Percent Effect,"30.3 µM, […]",26.22%
CCS(=O)(=O)N1CCCC(c2nccn2Cc2ccccn2)C1 (stereo not given),Percent Effect,"30.3 µM, […]",2.474%
CCS(=O)(=O)N1CCN(C(=O)NC(C)C)CC2(CC(=O)N(C)C2)C1 (stereo not given),Percent Effect,"30.3 µM, […]",15.87%
CCC(CO)NCc1ccc(-c2ccc(F)c(Cl)c2)o1.Cl (stereo not given),Percent Effect,"30.3 µM, […]",76.93%
CCCn1nnc(NCc2ccc(-c3ccc(Br)cc3)o2)n1,Percent Effect,"30.3 µM, […]",-28.31%
CCC(CO)NCc1ccc(-c2ccccc2F)o1 (stereo not given),Percent Effect,"30.3 µM, […]",4.793%
CC(NCc1ccc(-c2ccc(Cl)cc2)o1)c1nnc2n1CCC2 (stereo not given),Percent Effect,"30.3 µM, […]",-2.109%
CCn1nnc(NCc2ccc(-c3ccc(Br)cc3)o2)n1,Percent Effect,"30.3 µM, […]",4.739%
CCC(CO)NCc1ccc(-c2ccc(Cl)cc2)o1.Cl (stereo not given),Percent Effect,"30.3 µM, […]",78.06%
CCC(CO)NCc1ccc(-c2ccc(F)cc2)o1.Cl (stereo not given),Percent Effect,"30.3 µM, […]",4.62%
CCC(CO)NCc1ccc(-c2ccc(Br)cc2)o1.Cl (stereo not given),Percent Effect,"30.3 µM, […]",86.07%
CCC(CO)NCc1ccc(-c2ccccc2)o1.Cl (stereo not given),Percent Effect,"30.3 µM, […]",7.098%
COCCN1CCN(CC(=O)NC2(C#N)CCCC2)CC1,Percent Effect,"30.3 µM, […]",21.7%
Cn1cc(-c2cnc(N3CCOCC3)nc2)cc1C(=O)NCCC#N.O=C(O)C(F)(F)F,Percent Effect,"30.3 µM, […]",12.83%
CN(CC(=O)NC(C)(C)C)Cc1cccc2c1OCCO2,Percent Effect,"30.3 µM, […]",16.54%
CC1CCN(c2ccc(NC(=O)CCn3cccn3)cc2)CC1,Percent Effect,"30.3 µM, […]",16.17%
Cc1cc(C(=O)N2C[C@@H]3[C@@H](C2)OCC(=O)N3CC2CC2)no1,Percent Effect,"30 µM, 30.03 µM",18.33%
CCCn1nc(C)c(-c2cncn2CCN(C)C2CCCC2)c1C.Cl,Percent Effect,"30.3 µM, […]",42.92%
Cc1nn(C)cc1-c1cncn1CCN(C)C1CCCC1.Cl,Percent Effect,"30.3 µM, […]",52.65%
CCn1nc(C)c(-c2cncn2CCN(C)C2CCCC2)c1C.Cl,Percent Effect,"30.3 µM, […]",32.48%
CC(C)C1CN(c2nccc(N)n2)CCC(=O)N1Cc1ccc(F)cc1 (stereo not given),Percent Effect,"30.3 µM, […]",-20.97%
COc1cccc2c1OCC(CNC(=O)Cn1ccnc1C)C2 (stereo not given),Percent Effect,"30.3 µM, […]",4.9%
OC(CNCCn1cccn1)COc1ccc2ccccc2c1 (stereo not given),Percent Effect,"30.3 µM, […]",56.8%
OC(CNCCn1cccn1)COc1ccc(F)cc1 (stereo not given),Percent Effect,"30.3 µM, […]",20.47%
OC(CNCCn1cccn1)COc1ccc(Br)cc1 (stereo not given),Percent Effect,"30.3 µM, […]",25.57%
Cc1nnc2n1CCN(C(=O)C(OC1CCCC1)c1ccccc1)C2 (stereo not given),Percent Effect,"30.3 µM, […]",5.78%
O=C(Nc1ccc(S(=O)(=O)Nc2c(F)cccc2F)cc1)N1CCCC1,Percent Effect,"30.3 µM, […]",12.59%
CC(=O)NCC(=O)N1CCOC2(CCCN(c3cccnc3)C2)C1.O=C(O)C(F)(F)F (stereo not given),Percent Effect,"30 µM, 30.03 µM",4.273%
CC(=O)N1CCCCC1c1ncnn1-c1ccc2nc(C)sc2c1 (stereo not given),Percent Effect,"30.3 µM, […]",29.12%
Cc1nc2ccc(-n3ncnc3[C@@H]3CCCN3S(C)(=O)=O)cc2s1,Percent Effect,"30.3 µM, […]",99.47%
CS(=O)(=O)N1CCC[C@H]1c1ncnn1-c1ccc2c(c1)OCO2,Percent Effect,"30.3 µM, […]",-61.62%
